Source: PubChem BioAssay AID1259400 (National Center for Advancing Translational Sciences (NCATS), 2018)
Several values for one entry are separate records, joined by “and”; a condition that tells them apart may be missing. Identical values can stand only once. About 2,100 (0.6%) of roughly 350,000 compounds were called active. Roughly 1% stayed inconclusive and do not appear here. This is one part of a sample in which actives are shown more often than they occur.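 How the source made its calls: active means activity change of -60% or lower, but not beyond a set lower limit; inconclusive means change between -60% and -40%, or beyond the set limit; inactive means change above -40%.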

biological target: Relaxin receptor 1 (Homo sapiens) (UniProt Q9HBX9); experiment: qHTS Assay for Antagonists of the Relaxin Receptor RXFP1; settings: HEK293-RXFP1, relaxin-stimulated cAMP HTRF, 30 min; at 57.5 µM; stronger effect = lower value
Sequence (Q9HBX9 whole entry, looked up): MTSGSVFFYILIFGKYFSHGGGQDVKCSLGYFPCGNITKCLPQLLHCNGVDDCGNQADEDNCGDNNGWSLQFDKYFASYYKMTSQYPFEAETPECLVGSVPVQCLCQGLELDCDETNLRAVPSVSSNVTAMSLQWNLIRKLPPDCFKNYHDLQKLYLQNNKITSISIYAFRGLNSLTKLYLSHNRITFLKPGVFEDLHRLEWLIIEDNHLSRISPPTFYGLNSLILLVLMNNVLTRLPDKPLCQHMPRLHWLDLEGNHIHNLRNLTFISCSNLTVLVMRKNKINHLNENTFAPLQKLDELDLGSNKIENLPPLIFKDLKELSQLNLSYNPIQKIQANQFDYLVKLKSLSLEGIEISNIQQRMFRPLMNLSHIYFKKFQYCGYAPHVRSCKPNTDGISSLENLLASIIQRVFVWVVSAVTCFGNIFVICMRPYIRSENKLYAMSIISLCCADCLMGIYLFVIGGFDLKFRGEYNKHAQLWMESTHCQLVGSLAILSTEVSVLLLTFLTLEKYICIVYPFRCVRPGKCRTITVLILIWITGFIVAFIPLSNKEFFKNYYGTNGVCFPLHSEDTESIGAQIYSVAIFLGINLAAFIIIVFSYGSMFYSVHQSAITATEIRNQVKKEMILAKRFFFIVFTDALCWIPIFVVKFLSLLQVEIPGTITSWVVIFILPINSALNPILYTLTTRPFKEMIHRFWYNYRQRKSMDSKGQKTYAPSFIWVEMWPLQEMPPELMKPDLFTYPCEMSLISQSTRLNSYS
On the % scale 0 is the no-effect control and ±100 the full control effect.

Structure (SMILES)	activity change, negative = inhibition
CCN(CC)c1ccc(NS(=O)(=O)c2cc(-c3cc(C)no3)ccc2C)c(C)c1	-32.3% (inactive)
COc1ccccc1C(=O)NCC(=O)OCC(=O)Nc1nnc(-c2ccccc2)o1	-0.478% (inactive)
Cc1ccc(C)c(Cn2c(C(=O)O)c(CNCc3cccs3)c3ccccc32)c1	-81.9% (active)
CC(C)S(=O)(=O)c1oc(-c2ccc(F)cc2)nc1S(=O)(=O)c1ccc(F)cc1	-89.7% (active)
CSc1ccccc1NC(=O)CCS(=O)(=O)c1nc(-c2cccs2)cc(C(F)(F)F)n1	0.767% (inactive)
CC(C)N=C1CCCC1C(=S)SSC(=S)C1CCCC1=NC(C)C (stereo unspecified)	-72.7% (active)
Cc1ccccc1OCc1ccc(-c2nc(C#N)c(N3CCCCC3)o2)o1	-8.24% (inactive)
Cc1cc(NC(=O)CSCC(=O)NC(C)c2ccccc2)no1 (stereo unspecified)	3.67% (inactive)
O=C(CN1CCOCC1)Nc1cccc([N+](=O)[O-])c1	-13.2% (inactive)
CC(=O)c1c(C)[nH]c(=S)c(C#N)c1-c1ccc(F)cc1	7.17% (inactive)
CC(=O)Nc1cccc(C(=O)OCC(=O)Nc2nnc(-c3ccccc3)o2)c1	-4.64% (inactive)
CCOc1ccc(Nc2ncnc3scc(-c4ccc(OC)cc4)c23)cc1	-16.5% (inactive)
CCc1nnc(SCc2c(F)cccc2Cl)c2cc3sccc3n12	3.15% (inactive)
Cc1ccc(C2C=C(c3ccc(Cl)cc3)Nc3nc(NC(=O)CCC(=O)O)nn32)cc1 (stereo unspecified)	-0.127% (inactive)
CCOC(=O)c1cc(-c2ccccc2)n(-c2cccc(C(=O)Nc3cc(OC)cc(OC)c3)c2)c1C	-10.5% (inactive)
Cc1cccc(-n2ncc(C(=O)N3CCN(c4ccc(Cl)cc4)CC3)c2C2CCN(C(=O)OC(C)(C)C)CC2)c1	-19.9% (inactive)
CCOC(=O)C1Cn2c(nc3c(c2=O)C(C)(CC)Cc2ccccc2-3)S1 (stereo unspecified)	-6.89% (inactive)
COc1ccc(N2CCN(C(=O)CSCc3nc(-c4ccccc4Cl)oc3C)CC2)cc1	-64.6% (active)
CCOC(=O)c1cnc2c(C)cc(C)cc2c1Nc1ccc(N2CCOCC2)cc1	-5% (inactive)
O=C1Cc2cc(S(=O)(=O)Nc3ccc(OC(F)(F)F)cc3)cc3c2N1CCC3	-19.8% (inactive)
Cc1ccc(NC(=O)CSc2nc3ccccc3c3nc(CCn4cncc4C)nn23)cc1F	-6.58% (inactive)
C=CCC(C(=O)c1ccccc1)[N+](C)(C)CC=C (stereo unspecified)	-82.2% (active)
CCN1CCN(c2cc(C)c3cc(NC(=O)c4cc(Cl)ccc4OC)ccc3n2)CC1	-19.5% (inactive)
CCCCOc1ccc(CN2C(=O)C(=O)c3cc(Br)cc(C)c32)cc1OC	-71.4% (active)
CCc1nc2ccc(C(=O)N3CCN(c4cccc(Cl)c4)CC3)cc2nc1CC	-23.6% (inactive) and -19.3% (inactive)
CC(C)OC(=O)c1ccc(NCc2cc(O)ccc2O)cc1Cl	-85.7% (active)
